# Test results: PubChem BioAssay AID624377 (The Scripps Research Institute Molecular Screening Center, 2012)
# Screen size: about 360,000 compounds; about 680 (0.19%) were called active. Rule as the data show it: active = inhibition above about 25%; inactive = the rest. The sample as a whole holds a higher share of actives than the screen did.
# Target: Arf-GAP with SH3 domain, ANK repeat and PH domain-containing protein 1 (Homo sapiens) (UniProt Q9ULH1)
# Experiment: inhibitors of human ASAP1 ArfGAP activity, primary screen, biochemical, fluorescence polarization (AID 624377);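 also: 0% = vehicle with enzyme and substrate and 100% = no enzyme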
# Settings: ASAP1-stimulated ARF1 GTP hydrolysis, GDP FP detection; at 16.5 µM; stronger effect = higher value
# Arf-GAP with SH3 domain, ANK repeat and PH domain-containing protein 1 (Homo sapiens), sequence (Q9ULH1 325-724 limits assumed): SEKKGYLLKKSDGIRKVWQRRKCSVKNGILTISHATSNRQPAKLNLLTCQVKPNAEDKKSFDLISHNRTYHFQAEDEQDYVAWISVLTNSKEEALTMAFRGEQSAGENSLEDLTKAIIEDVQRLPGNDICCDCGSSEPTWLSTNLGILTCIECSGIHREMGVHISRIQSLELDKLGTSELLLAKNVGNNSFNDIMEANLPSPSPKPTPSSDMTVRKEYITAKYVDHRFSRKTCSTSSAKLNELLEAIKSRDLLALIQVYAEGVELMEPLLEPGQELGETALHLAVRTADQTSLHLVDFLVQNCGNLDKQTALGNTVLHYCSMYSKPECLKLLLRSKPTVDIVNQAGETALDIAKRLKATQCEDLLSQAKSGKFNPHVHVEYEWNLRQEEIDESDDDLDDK
row,Compound,inhibition
1,O=C(C(=O)N1CCC(CNC(=O)c2cccnc2Cl)CC1)c1cccs1,0.64% (inactive)
2,CC(=O)Nc1cc(-c2ccc(N3CCN(C)CC3)cc2)cn2c(-c3cccc(C(=O)N(C)C)c3)cnc12,40.6% (active)
3,OCCNc1nc(Nc2ccc(Cl)c(Cl)c2)nc2ccccc12,26% (active)
4,Cc1nc(NC(=O)C(C)(C)C)sc1[N+](=O)[O-],-0.12% (inactive)
5,COC(=O)c1c(-c2ccc(OC)cc2)c2c(c3c4ccccc4n(S(=O)(=O)c4ccc(C)cc4)c13)C(=O)N(C)C2,5.81% (inactive)
6,COc1cccc(CNC(=O)[C@H]2CCCN2C(=O)[C@H]2CCCN2C(=O)c2cc(F)cc(F)c2)c1,6.55% (inactive)
7,CC(=O)c1ccc(S(=O)(=O)NCC2CCN(C(=O)C(=O)c3cccs3)CC2)cc1,-0.29% (inactive)
8,CCc1ccc(C2=CC(=O)CC(C)(C)C2=O)cc1,-7.16% (inactive)
9,CCOC(=O)CNC(=O)N(C)[C@H]1C[C@H]2c3[nH]c4c(-c5ccc6c(c5)OCO6)cccc4c3CCN2C(=O)[C@H]1[C@H](C)O,-4.88% (inactive)
10,C[C@H](O)[C@@H]1CN2CCc3ccc(-c4ccc5c(c4)OCO5)cc3[C@@H]2C[C@@H]1N(C)C(=O)C1CCCCC1,-4.95% (inactive)
11,N#Cc1ccc(OCCCN2CCC(C(O)(c3ccccc3)c3ccccc3)CC2)c(F)c1,12.3% (inactive)
12,CC(=NNC(=O)c1ccncc1)c1ccc(Cl)c(Cl)c1,-23.7% (inactive)
13,CCOC(=O)C1CSCCS(=O)(=O)N1Cc1ccc(Cl)cc1 (centres undefined),1.02% (inactive)
14,CCCCCCCCN1C(=O)[C@@H](CC(=O)NCCCC)C[C@@]2(C(=O)OC)C1=C[C@H](C(C)(C)C)O[C@@H]2C,-1.77% (inactive)
15,CCN1CCCC1CNC(=O)c1ccc2c(c1)NC(=O)/C(=C\c1ccccc1F)S2 (centres undefined),-12.3% (inactive)
16,COC(=O)C1=C(C)N(Cc2ccccc2C(F)(F)F)C(=NCc2ccc(C(F)(F)F)cc2)NC1c1ccc(F)cc1 (centres undefined),8.73% (inactive)
17,O=c1/c(=C/c2ccc(CNS(=O)(=O)c3ccccc3)o2)sc2n1CCN=2,26% (active)
18,CC(=O)N(C1=C(Cl)C(=O)c2ccccc2C1=O)c1ccc(C(=O)O)cc1,29.4% (active)
19,NC(=O)c1ncn([C@@H]2O[C@H](C(=O)O)[C@@H](O)[C@H]2O)n1,-8.9% (inactive)
20,COC(=O)C1=C(C)N(Cc2ccc(F)cc2)C(=S)NC1c1cccc(Cl)c1 (centres undefined),-11.5% (inactive)
21,CN(C)C(=O)N1CCN(C(=O)[C@@H](Cc2ccccc2)NC(=O)[C@H]2O[C@@H](n3ccc(N)nc3=O)[C@H](O)[C@@H]2O)CC1,-4.92% (inactive)
22,CCOC(=O)C1=C(C(=O)OCC)C2N(Cc3ccc(C#N)cc3)c3ccccc3[C@@]23C[C@@H](C(=O)OC)N(S(=O)(=O)c2ccc(F)cc2)C3=N1 (some centres undefined),12.3% (inactive)
23,CCOc1ccccc1C(=O)N1CCC[C@@H]1C(=O)N1CCC[C@H]1C(=O)NCc1ccccc1,-4.19% (inactive)
24,CC(C)(C)c1ccc(S(=O)(=O)NCC2CCN(C(=O)C(=O)c3cc4ccccc4o3)CC2)cc1,-6.17% (inactive)
25,COc1cc(Nc2nc3ccc(Cl)cc3n3cnnc23)cc(OC)c1OC,-7.78% (inactive)

row,Compound,inhibition
1,CCOC(=O)N1CCN(C(=O)C[C@H]2C[C@@]3(C(=O)OC)C(=C[C@H](C4CCCC4)O[C@@H]3C)N(Cc3ccccc3)C2=O)CC1,-6.46% (inactive)
2,N#Cc1cc([N+](=O)[O-])ccc1Oc1cccc(/C=N/NC(=O)c2ccc(Cl)cc2)c1,25.2% (active)
3,Cc1ccc2nc(-c3ccc(CN4CCC(n5cc(-c6ccccc6)[nH]c5=O)CC4)cc3)c(-c3ccccc3)nc2c1,9.24% (inactive)
4,Cc1ccccc1C(=O)N[C@H](C(=O)N1CCC[C@H]1C(=O)NCc1ccccc1)C(C)C,-8.79% (inactive)
5,COC(=O)[C@H](CC(C)C)NS(=O)(=O)c1c(F)cccc1F,0.11% (inactive)
6,c1ccc(-c2cc(-c3nnc4sc(-c5ccccn5)nn34)[nH]n2)cc1,28.1% (active)
7,CCOC(=O)c1ccc(Nc2cc3ccccc3c(=O)[nH]2)cc1,29.1% (active)
8,COc1ccc(C(CNC(=O)c2cccc(S(=O)(=O)Nc3ccccc3Cl)c2)N2CCOCC2)cc1 (centres undefined),26.3% (active)
9,Cc1cc(Br)cn2c(Cc3ccccc3C(F)(F)F)c(-c3ccc(C#N)cc3)nc12,-9.38% (inactive)
10,Cc1ccc2nc(SCC(=O)N3CC(C)OC(C)C3)nc(=O)n2c1 (centres undefined),40.7% (active)
11,COc1ccc(-n2nnnc2SCC(=O)c2ccc(OC)c(OC)c2)cc1,27.3% (active)
12,O=C1Nc2ccccc2C1=NN=Cc1ccco1,1.27% (inactive)
13,C#CCN([C@@H](C)C(=O)OCC)S(=O)(=O)c1ccc(Br)cc1F,3.17% (inactive)
14,COC(=O)Cc1nnn2c1[C@H](C)[C@H](c1ccccc1Br)OCC2,-9.73% (inactive)
15,C[C@H]1[C@H](c2ccccc2)Oc2cc(Br)ccc2S(=O)(=O)N1Cc1cccc(F)c1,-15.2% (inactive)
16,O=C(NCc1ccccc1)[C@@H]1CCCN1C(=O)[C@@H](NS(=O)(=O)c1ccc(F)cc1F)C1CCCCC1,-1.92% (inactive)
17,CCN(CC)c1ccc2cc(C(N)=O)/c(=N\NC(=O)c3ccncc3)oc2c1,26.4% (active)
18,CCn1c2ccccc2c2cc(NC(=S)N3CCOCC3)ccc21,-2.05% (inactive)
19,COC(=O)c1cc2c(c3c4ccccc4n(S(=O)(=O)c4cccc(C)c4)c13)C(=O)N(Cc1ccccc1)C2,-7.05% (inactive)
20,O=C1[C@@H](c2ccccc2)[C@@H](c2ccccc2)N1c1ccccc1,-13% (inactive)
21,CC(C)CNc1cccc2c1S(=O)(=O)N[C@H](C)CO2,-1.48% (inactive)
22,CC(=O)C1=C(C)N(Cc2ccc(Cl)cc2)C(=S)NC1c1ccc(F)cc1 (centres undefined),-0.95% (inactive)
23,CCc1c(-c2ccccc2OC)ncn1CCc1ccccc1OC,8.29% (inactive)
24,Cc1ccc2nc(SCC(=O)Nc3cccc4ccccc34)nc(=O)n2c1,16.5% (inactive)
25,Cc1cc(NCCc2c[nH]c3ccccc23)ccc1Oc1cccnc1,6.6% (inactive)

row,Compound,inhibition
1,CCOC(=O)/C=C/c1ccccc1O,8.09% (inactive)
2,CCN1C(=O)N[C@@H]2C[C@H](C(=O)N3CCCC3)[C@H](C)[C@H](c3ccccc3)C[C@@H]21,9.08% (inactive)
3,COc1ccc(C(CNC(=O)c2ccc(S(=O)(=O)Nc3ccccc3C)cc2)N2CCOCC2)cc1 (centres undefined),1.23% (inactive)
4,Cc1cccc(N2Cc3ccccc3C2=NC(=O)c2ccc(Cl)nc2)c1,-4.91% (inactive)
5,C[C@H](CO)N1C[C@H](C)[C@@H](CN(C)C(=O)Nc2ccccc2F)OCc2cn(nn2)CCCC1=O,-10.4% (inactive)
6,O=CNc1cc(-c2ccc(C(=O)N3CCOCC3)cc2)cn2c(-c3ccc(F)cc3)cnc12,7.38% (inactive)
7,C[C@H]1CN([C@@H](C)CO)C(=O)CCCn2nncc2CO[C@@H]1CN(C)C(=O)Nc1ccc(N2CCN(C)CC2)cc1,6.23% (inactive)
8,CN(C)C(=O)c1cccc(-c2cnc3c(NC=O)cc(-c4ccc(C(=O)N5CCOCC5)cc4)cn23)c1,-9.18% (inactive)
9,CC(C)(C)C(c1nc2ccccc2[nH]1)n1c(Cc2csc3ccccc23)nc2ccccc21 (centres undefined),0.61% (inactive)
10,C=CCN=C1NC(c2cccc(C(F)(F)F)c2)C(C(=O)OC)=C(C)N1C (centres undefined),-4.81% (inactive)
11,COC(=O)C1=C(C)NC(=S)NC1c1ccc(OC)cc1 (centres undefined),3.47% (inactive)
12,CC(C)CNc1cccc2c1S(=O)(=O)N[C@H](CC(C)C)CO2,14.4% (inactive)
13,O=C(N/N=C/c1cccc([N+](=O)[O-])c1)C1CC(=O)N(c2ccc(Br)cc2)C1 (centres undefined),-8.22% (inactive)
14,C=CCC[C@H](CCCCC)OC(=O)/C=C/[C@H](O)[C@@H](O)C[C@@H](O)CC=C,5.11% (inactive)
15,COc1cccc(CNC(=O)[C@H]2CCCN2C(=O)[C@H]2CCCN2C(=O)c2ccc(F)cc2)c1,-1.31% (inactive)
16,COc1cccc(NC(=O)N(C)C[C@@H]2OCc3cn(nn3)CCCC(=O)N([C@@H](C)CO)C[C@H]2C)c1,-14.2% (inactive)
17,O=S1(=O)c2c(cccc2N2CCCC2)O[C@H](COCc2ccccc2)CN1C1CC1,-12.9% (inactive)
18,Cc1ccc2nc(CN(C)C(=O)[C@@H](Cc3ccccc3)NC(=O)[C@H]3O[C@@H](n4ccc(=O)[nH]c4=O)[C@H](O)[C@@H]3O)[nH]c2c1,-16.7% (inactive)
19,COC(=O)[C@]1(Cc2ccccc2)NC=C(C(=O)c2ccccc2)[C@@H]1c1cccc(OC)c1,-16.7% (inactive)
20,COC(=O)C(C(=O)OC)c1ccccc1NS(=O)(=O)c1cccc2ccccc12,-1.63% (inactive)
21,COc1cc(/C=N/Nc2nn3cnnc3c3ccccc23)cc(OC)c1OC,27.1% (active)
22,O=C(CSc1nnnn1-c1ccc(O)cc1)c1ccc(F)cc1,1.74% (inactive)
23,C[C@H](O)[C@@H]1C(=O)N2CCc3c([nH]c4c(-c5ccc6c(c5)OCO6)cccc34)[C@@H]2C[C@@H]1N(C)C(=O)c1ccco1,-3.66% (inactive)
24,COc1cccc(-c2cc(NC(C)=O)c3ncc(-c4cccc(C(C)=O)c4)n3c2)c1,-0.92% (inactive)
